Experimental data reported in PubChem BioAssay (NCI).
About 83,000 compounds went through this panel and 20% of them were active in at least one assay; those are over-represented in the sample as a whole.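 Negative percent growth values reflect cell death: -40 means 40% of the cells present at the start died, and -100 means all died.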 Unmarked numbers belong to inactive results. The source made the active and inactive calls. Rule for the calls: active = growth percent below 10; inactive = the rest.

Test system: TK-10 renal
Experiment: NCI-60 one-dose screen, 48 h (100 = growth as untreated, 0 = no growth, -100 = all killed)
Conditions: 10 µM unless noted

| Structure (SMILES) | growth [%] |
| --- | --- |
| Nc1ccc(S(=O)(=O)Nc2ccnn2-c2ccccc2)cc1 | 117 |
| CNCCCOc1c(Br)cc(CCNC(=O)/C(Cc2cc(Br)c(OC)c(Br)c2)=N/O)cc1Br | 34.7 |
| [2H]c1nc(Nc2ncc(F)c(-c3cc(F)c4nc(C)n(C(C)C)c4c3)n2)c([2H])c([2H])c1CN1CCN(CC)CC1 | 35.1 |
| O=S(c1ccccc1)c1ccc2nnnn2n1 (stereo unspecified) | 99 |
| COc1ccc(Cn2cc3c(c2-c2cc(OC)c(OC)c(OC)c2)CCc2c(CO)noc2-3)cc1 | 74.5 |
| Nc1nc(-c2cc3c(cc2Cl)NC(=O)/C3=C/c2ccc(Cl)cc2)cs1 | 82.3 |
| COc1ccc(-c2ccc(NC(=O)Nc3ccc(Cl)c(C(F)(F)F)c3)c(C)n2)cc1 | 65.9 |
| COc1cc(Cn2cc3c(c2)-c2onc(CO)c2CC3)cc(OC)c1OC | 96.4 |
| COc1ccccc1NC(=O)COc1ccc(/C=C2/Oc3cc4occc4c(OC)c3C2=O)cc1OC | 119 |
| Cc1ccc2[nH]c3nc4cccnc4c(C)c3c2c1 | 38.7 |

Test system: ACHN renal
Experiment: as above
Conditions: 10 µM unless noted

| Structure (SMILES) | growth |
| --- | --- |
| O=C(Nc1cccc(-n2ccc3c(NC(=O)c4ccccc4)nccc32)c1)Nc1cc(C(F)(F)F)cc(C(F)(F)F)c1 | 8.65% (active) |
| Nc1nccc2c1ccn2-c1cccc(NC(=O)c2ccc(N3CCOCC3)c(C(F)(F)F)c2)c1 | 13.3% |
| COc1ccc(-c2nn(-c3ccc(NC(=O)Nc4cc(C(F)(F)F)cc(C(F)(F)F)c4)cc3)cc2-c2ccncc2)cc1Cl | 18.5% |
| CN(C)CCS(=O)(=O)Nc1cc(-c2ccc3ncnc(Nc4ccc(F)c(Cl)c4)c3c2)cnc1Cl | 20.2% |
| O=C(CSc1nnc(-c2cc3c([nH]c4ccccc43)c(-c3cccc(O)c3)n2)n1-c1ccccc1)c1ccccc1 | 40.3% |
| O=C(Nc1cccc(-n2ccc3c(NC(=O)c4ccccc4)nccc32)c1)c1cc(N2CCOCC2)cc(C(F)(F)F)c1 | 6% (active) |
| CCC1(C(N)=O)CC2C=CC1CC2 (stereo unspecified) | 107% |
| O=C1c2ccccc2OC=C(c2ccccc2)N1CCCCN1CCCCC1 | 104% |
| O=S(=O)(Nc1cccc2cc(OS(=O)(=O)c3ccccc3)ccc12)c1ccccc1 | 85.1% |
| COc1cc(CN(c2ccc(Cl)cc2)C2OC(=O)c3ccccc32)cc(OC)c1OC (stereo unspecified) | 85.7% |
| O=C(Nc1ccc(-n2ccc3c(NC(=O)c4ccccc4)nccc32)cc1)c1cccc(C(F)(F)F)c1 | 33.4% |
| O=C(Nc1ccc(-n2ccc3c(NC(=O)c4ccccc4)ncnc32)cc1)Nc1cccc(Cl)c1Cl | -20.4% (active) |
| CC1OC(n2c3ccccc3c3c4c(c5c6ccccc6[nH]c5c32)C(=O)N(CCN[C@@H]2CCC[C@H]2N)C4=O)CC(O)C1O (stereo partly specified) | 25% |
| O=C(Nc1cccc(-n2ccc3c(NC(=O)c4ccccc4)nccc32)c1)c1cccc(C(F)(F)F)c1 | 24.7% |
| CC(=O)c1cc2c(c(O)c1C)C(=O)C(=O)c1c(O)cccc1-2 | -90.3% (active) |
| O=C1OC(N(Cc2ccc(Cl)cc2)c2ccccc2)c2ccccc21 (stereo unspecified) | 108% |
| O=C1C(Cl)=C(Nc2ccccc2)C(=O)C(Cl)=C1Nc1ccccc1 | 109% |
| O=S(=O)(CCN1CCOCC1)Nc1cncc(-c2ccc3ncnc(Nc4ccc(F)c(Cl)c4)c3c2)c1 | 45.2% |
| COC1=C(OC)C(=O)C=CC1=O | 103% |
| O=C(NCCNc1nccc(-c2c(-c3cccc(O)c3)nc3sccn23)n1)Nc1cc(C(F)(F)F)cc(C(F)(F)F)c1 | 65.9% |
| CCn1c(SC)nnc1-c1cc2c([nH]c3ccccc32)c(-c2cccc(O)c2)n1 | 30.5% |
| C=CC(=O)Nc1cccc(Nc2nc(Nc3ccc(OCCOC(F)F)cc3)ncc2F)c1 | 4.89% (active) |
| NC(=O)C1=C[C@H]2[C@H]3C=C[C@@]2(O)C(=O)O[C@@H]3O1 | 44% |
| O=C(Nc1ccc(-n2ccc3c(NC(=O)c4ccccc4)ncnc32)cc1)Nc1ccc(Cl)c(C(F)(F)F)c1 | 4.23% (active) |
| O=C(Nc1ccc(-n2cc(-c3ccncc3)c(-c3ccc(O)c(Cl)c3)n2)cc1)Nc1cc(C(F)(F)F)cc(C(F)(F)F)c1 | 65.5% |
| c1ccc(CNCCN(CCNCc2ccccn2)Cc2ccc3ccccc3c2)nc1 | -27.9% (active) |
